Lamin A splicing: modulators of lamin A splicing | HeLa LMNA splicing GFP/RFP minigene ratio, 48 h | 200,000 tested, 0.01% active | Potency, µM (series often up to 46.1 µM), actives largely listed as inhibitors; active = well fitted inhibition curve with a large enough effect in the signal ratio, with a control signal flat, not every such curve was filed as active; inconclusive = small, poorly fitted or top-dose-only effect, or effect the other way, or a change in a side signal; the % refers to the signal ratio
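S3 HeLa stable clones carrying a lamin A-EGFP splicing minigene plus DsRed2 were seeded at 600 cells/well in Opti-MEM with 2% FBS, pin-dosed and incubated 48 h at 37°C. Acumen cytometry (488 nm) gave the GFP/RFP total-intensity ratio.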
ALDH1A1 block: ALDH1A1 (human) enzyme inhibition; P00352; Purified ALDH1A1, NADH fluorescence, propionaldehyde substrate; Potency, µM (highest dose often 75.3 µM), hits mostly inhibitors; 220,000 tested, 7.3% active; active = well fitted inhibition curve with a large enough effect, not every such curve was filed as active; inconclusive = small, poorly fitted or top-dose-only effect, or another doubt; inactive = no such curve, though single readings can be large or run the other way
Target sequence (P00352 whole entry, looked up): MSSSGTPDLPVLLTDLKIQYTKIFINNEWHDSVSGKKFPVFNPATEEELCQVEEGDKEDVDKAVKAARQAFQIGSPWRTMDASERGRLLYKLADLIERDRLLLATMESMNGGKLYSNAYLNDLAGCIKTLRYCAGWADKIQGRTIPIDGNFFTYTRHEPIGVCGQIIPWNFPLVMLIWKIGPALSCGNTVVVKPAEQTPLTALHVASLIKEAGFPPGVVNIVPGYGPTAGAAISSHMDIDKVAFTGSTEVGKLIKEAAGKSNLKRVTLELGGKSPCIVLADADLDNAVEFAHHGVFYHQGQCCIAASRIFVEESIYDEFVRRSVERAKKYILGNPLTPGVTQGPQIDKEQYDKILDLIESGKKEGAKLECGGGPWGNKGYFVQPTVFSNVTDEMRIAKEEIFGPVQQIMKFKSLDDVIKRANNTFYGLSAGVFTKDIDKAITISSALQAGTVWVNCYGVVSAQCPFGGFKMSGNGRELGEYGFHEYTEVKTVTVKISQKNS
HPGD inh: inhibitors of human 15-hydroxyprostaglandin dehydrogenase (HPGD) | 150,000 tested, 4.3% active | Potency, µM, hits mostly inhibitors | purified HPGD, NADH fluorescence kinetic, PGE2 substrate | P15428 | AID 894; active = well fitted inhibition curve with a large enough effect, not every such curve was filed as active; inconclusive = small, poorly fitted or top-dose-only effect, or another doubt; inactive = no such curve, though single readings can be large or run the other way
Target sequence (P15428 whole entry, looked up): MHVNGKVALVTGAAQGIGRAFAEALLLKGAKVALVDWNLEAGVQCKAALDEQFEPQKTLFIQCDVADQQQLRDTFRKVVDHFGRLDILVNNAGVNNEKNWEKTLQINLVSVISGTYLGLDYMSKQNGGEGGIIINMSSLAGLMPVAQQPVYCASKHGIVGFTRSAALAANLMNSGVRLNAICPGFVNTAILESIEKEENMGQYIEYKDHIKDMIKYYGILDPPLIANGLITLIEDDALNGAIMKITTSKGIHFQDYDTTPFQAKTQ
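20 nM HPGD preincubated 15 min at room temperature with compound in 50 mM Tris-HCl pH 8, 0.01% Tween 20. Started with 1 mM NAD+ and 30 uM prostaglandin E2; NADH fluorescence (360/450 nm) read 5 times over 30-s intervals, last minus first.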
HTT cytoprotect: Huntington cell model cytoprotection by ATP luminescence; PC12 HTT-Q103 induced, cytoprotection, ATP luminescence, 40 h; Potency, µM (titrated, usually from 56.4 µM), most hits filed as activators; 230,000 tested, 0.14% active; AID 1471; note: nearly all actives have a fitted effect of over 45% in size
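Readout: ATPlite luminescence (ATP level). Model: stable PC12, inducible Htt exon1 Q103-GFP. Inducer: tebufenozide, 100 nM final. Compounds: dose series. No G418 in medium.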
HttQ103 aggreg: inhibitors of mutant huntingtin aggregate formation in PC12 cells; 220,000 tested, 1.1% active; PC12 HttQ103-GFP aggregates, Acumen cytometry, 40 h; Potency, µM (series often up to 46.1 µM), hits mostly inhibitors; note: nearly all actives have a fitted effect of over 60% in size
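Ecdysone-promoter PC12 model expressing HTT exon 1 Q103 fused to GFP, induced by tebufenozide at 100 nM final. Compounds titrated; aggregates sized 1–25 µm scored on a 488 nm laser cytometer.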
Hits are given with their value; n = inactive; u = inconclusive; x = no result shown; [ ] = dose if it differs, or a comment. An excerpt weighted towards active compounds, which were near 8.8% of everything screened. Unless noted, calls come from the whole dose curve; as a rule, active = well fitted curve in the direction sought with a large enough effect; inconclusive = small, poorly fitted or top-dose-only effect, or another doubt; inactive = no such curve, though single readings can be large; an effect the other way counts as inactive or inconclusive.

SMILES	Lamin A splicing	ALDH1A1 block	HPGD inh	HTT cytoprotect	HttQ103 aggreg
COc1cc(SC#N)ccc1N=Cc1c(C)[nH]n(-c2ccc(Cl)cc2)c1=O	n	2.5µM	n	n	n
ClC(=Nc1cccc2ccccc12)N(c1ccccc1)c1ccccc1	x	n[13.5 µM]	n	n[10 µM]	x
CC(C)(C)c1ccc(/C=N/Nc2ccc(C(=O)O)cc2)cc1	n	n	14µM	n[10 µM]	n
CSCCOC(=O)COc1ccc(/C=N/NC(=O)c2nn(C)cc2Cl)cc1	n	n	4µM	x	n
CC(C)(C)c1ccc(-c2nnc(SCCN3C(=O)c4ccccc4C3=O)o2)cc1	n	n	18µM	n	n
CC(C)C(NC=C1C(=O)OC(C)(C)OC1=O)C(=O)O (configuration not stated)	n	8.9µM	n	n	n
c1ccc(CSc2nnc(-c3ccco3)o2)cc1	x	x	x	n[10 µM]	n[9.22 µM]
CCOc1ccc(OCC)c(Nc2cc(C)nc3nc(C)nn23)c1	n	n	0.5µM	n	n
O=C(O)CCCc1nc2ccccc2s1	n	n	n	n	u
COc1cc(N2CCCC2)ccc1C=O	n	13µM	x	n[10 µM]	n[9.22 µM]
COc1ccc(-n2c3c(cc(C(=O)NNc4ccccc4C)c2=O)C(=O)CC(C)(C)C3)cc1	n[9.22 µM]	20µM	x	n	n
COc1ccc(S(=O)(=O)n2nc(-c3ccc(Cl)cc3)cc2N)cc1OC	n	89.1µM	n	n	u
CC(=O)c1cccc(S(=O)(=O)NCC(c2ccco2)N2CCCCC2)c1 (configuration not stated)	n	11µM	n	n	n
COc1cccc([C@@H]2Nc3ccc(C(=O)O)cc3[C@@H]3C=CC[C@@H]32)c1OC	n	x	x	x	x
COc1ccc(C(=O)N2CCCC2)cc1	n	n	6.3µM	n	n
O=C(CNC(=O)C(c1ccccc1)c1ccccc1)N/N=C/c1ccc(O)cc1O	x	x	x	n[10 µM]	n[9.22 µM]
CCOC(=O)C1CCCN(C(=O)c2nn(-c3ccc(C)cc3)c(=O)n(C)c2=O)C1 (configuration not stated)	n	x	x	x	x
Cc1ccc(NC(=O)CSc2nc(=O)n(CCN3CCOCC3)c3c2CCC3)c(C)c1	n	x	x	x	x
O=C(N/N=C/c1c[nH]c2ccccc12)c1sc2ccccc2c1Cl	n	u	n	n[10 µM]	n
Fc1ccc(CSc2nnc(-c3cnccn3)n2Cc2ccco2)cc1	n	n	n	n	n
CCc1cc[n+](-c2nc3ccccc3nc2[N-]S(=O)(=O)c2ccc(Br)s2)cc1	u	0.946µM	n	n[10 µM]	n
CC(=O)c1cccc(NC(=O)C2C3C=CC(C3=C(c3ccccc3)c3ccccc3)C2C(=O)O)c1 (configuration not stated)	n	u	x	x	n
Cc1cccc(NC(=O)CCS(=O)(=O)c2cccc3nsnc23)c1C	n	25µM	u	n	n
Cn1nnc2c(NCc3ccccc3)ncnc21	n	x	x	x	x
COc1cc(NC(=S)NC(=O)c2c(OC)cccc2OC)ccc1NC(=O)c1cccs1	n	n	n	n	n
SMILES	Lamin A splicing	ALDH1A1 block	HPGD inh	HTT cytoprotect	HttQ103 aggreg
O=C(Nc1nnc2n1CCS2)c1ccccc1C(F)(F)F	n	x	x	x	x
COc1ccc(NC(=O)c2c(C(F)(F)F)nn(C)c2SCc2ccccc2)cc1	n	8.9µM	n	n	n
O=C(CSc1ccsc1[N+](=O)[O-])N1CCN(c2ccccc2)CC1	u	u	n	n[10 µM]	n
Cc1noc(C)c1COc1cccc(C(=O)NCc2ccccc2Cl)c1	u	n	16µM	n[10 µM]	n
CCCCN(CC)S(=O)(=O)c1ccc(C(=O)Nc2nnc(CSC)o2)cc1	u	n	n	n	10µM
C=CCC(C)(O)c1cccs1 (configuration not stated)	x	n	n	n	x
CCc1nnc(NC(=O)c2ccc3nc(CC)c(CC)nc3c2)s1	n	n	x	n	n
CCN(CC)S(=O)(=O)c1ccc(O)c(NS(=O)(=O)c2ccccc2F)c1	u	13µM	25µM	n[10 µM]	n
O=C(CNC1CCCCC1)N1CCc2ccccc2C1	n	11µM	n	n	n
C[C@@H](C(=O)NCCc1c[nH]c2ccccc12)[C@H]1C[C@]1(C)[C@H](NC(=O)OCc1ccccc1)c1ccccc1	u	10µM	n	n	u
C=CCOc1c(CNc2nccs2)cccc1OCC	n	2.51µM	n	n	n
Cc1cccc(NC(=O)CSc2nc3[nH]ncc3c(=O)n2-c2ccccc2)c1	n	4.5µM	n	x	n
COc1ccc(NC(=O)CSC2=Nc3ccccc3C3=NC(CC(=O)NCCc4ccccc4)C(=O)N23)cc1 (configuration not stated)	n	x	x	x	x
CC(C)(C)N1C(=O)[C@H]2[C@H]3[C@H](O)[C@H](O)C/C(=N/OC[C@@H](O)COCc4ccco4)[C@H]3CC[C@@H]2C1=O	x	n[13.5 µM]	x	n[10 µM]	x
O=C(c1cccs1)c1no[n+]([O-])c1C(=O)c1cccs1	u	0.28µM	13µM	n	u
O=c1c(-c2cc(F)cc(F)c2)nc2cncnc2n1Cc1ccc(F)cc1	x	u	n	n	x
CCN(CC)c1ccc2ccc(=O)oc2c1	n	u	x	n[10 µM]	n[9.22 µM]
CCOc1ccc(NC(=O)COC(=O)CCCc2c[nH]c3ccccc23)cc1	n	16µM	n	n	n
NC(=O)c1csc(-c2ccncc2)n1	n	n	n	n[10 µM]	n
CC(C)C(=O)Nc1ccc(C(=O)N2CCN(C(=O)c3ccco3)CC2)cc1	n	n	n	n	n
CC[C@@H](c1ccccc1)n1c(=O)n2n(c1=O)[C@H]1[C@H](O)[C@H]3O[C@@H]3/C(=N/OC/C=C(\C)CCC=C(C)C)[C@@H]1CC2	x	n[13.5 µM]	x	n[10 µM]	x
COc1cccc(Cn2c(=O)c(-c3cccc(C#N)c3)nc3cnc(Nc4ccccc4)nc32)c1	x	n	n	n	x
Cc1ccc(C)[n+](CC(=O)N2CCCCC2)c1	u	n	x	n	n[9.22 µM]
O=c1c(-c2cccc(F)c2)nc2cncnc2n1C1CC1	x	n	n	n	x
COc1ccc(NC(=O)/C(Cl)=C(/Cl)S(=O)Cc2ccc(Cl)cc2)cn1 (configuration not stated)	u	0.35µM	x	n	4.5µM
SMILES	Lamin A splicing	ALDH1A1 block	HPGD inh	HTT cytoprotect	HttQ103 aggreg
Cc1ccc(S(=O)(=O)/N=S(/c2ccccc2)C(C)C)cc1 (configuration not stated)	u	19µM	x	n[10 µM]	n[9.22 µM]
CN(C(=O)CSc1nc2ccc(NC(=O)c3cccc(F)c3)cc2s1)c1ccccc1	n	x	x	x	x
COc1ccc(NC(=O)N2CC3(CCNCC3)C2)cc1	x	n	n	n	x
Cc1nn(-c2ccccc2)c(Cl)c1C(=O)Nc1nnc(C2CCCCC2)s1	u	3.98µM	n	n	n
Cc1cc(/C=N/NC(=O)C(=O)NCc2ccccn2)c(C)n1-c1ccccc1	n	11µM	n	n[10 µM]	n
Cc1cc(Nc2ccc(Cl)cc2)nc(NCc2ccccc2)n1	u	n	n	x	u
CCOc1ccc(C2C(C#N)=C(N)SC(N)=C2C#N)c(OCC)c1	n	18µM	n	n[10 µM]	n
Cc1c(NC(=O)c2ccco2)cccc1-c1nc2cccnc2s1	n	u	n	n[10 µM]	10µM
CN(C)c1cccc(C(=O)Nc2nc3ccc(S(=O)(=O)N4CCCC4)cc3s2)c1	n	x	x	x	x
C=CCNC(=O)COc1c(C)ccc(C)c1C	n	n	x	n	n

Bioassay records: PubChem, National Center for Advancing Translational Sciences (NCATS)
